Assay outcomes deposited in PubChem by National Center for Advancing Translational Sciences (NCATS).
SMN2 splice up = increases expression of the SMN2 splice variant; HEK293 SMN2-luciferase splicing reporter, luminescence, 30-36 h; Potency, µM (top dose mostly 46.1 µM), for inactives: at the top dose activity change, positive = activation, usual class: activators; 210,000 tested, 2.8% active; also: % of control where 0% means no effect; nearly all actives have a fitted effect of over 55% in size
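HEK293 cells carry an SMN2 minigene-luciferase reporter in which exon 7 inclusion puts luciferase in frame. Cells were seeded at 2000 cells/well, attached for 10-12 hours, then exposed to compounds for 30-36 hours at 37C before ONE-Glo luminescence.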
Rab9 prom act = Rab9 promoter activation; Potency, µM (top dose mostly 9.22 µM), for the others: top-dose activation, negative = inhibition, hits mostly activators; 320,000 tested, 2.8% active; Huh7 Rab9 promoter-luciferase reporter, luminescence, 24 h; AID 485297; also: % of control where 0% means no effect; nearly all actives have a fitted effect of over 60% in size
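Measured in stably transfected Huh7 cells bearing a Rab9 promoter–luciferase construct: 24 h compound treatment at 37 °C, followed by luminescence detection.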
FLuc modulator = inhibits or activates purified firefly luciferase, miR-21 counter-screen. P08659. purified FLuc, Km substrates, luminescence inhibition. Potency, µM (titrated, usually from 57.5 µM), for the others: at the highest dose activity change, negative = inhibition, actives largely listed as inhibitors. 360,000 tested, 6.9% active;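 also: plate controls were vehicle for no effect and reference inhibitor for full effect; nearly all actives have a fitted effect of over 55% in size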
Target sequence (P08659 whole entry, looked up): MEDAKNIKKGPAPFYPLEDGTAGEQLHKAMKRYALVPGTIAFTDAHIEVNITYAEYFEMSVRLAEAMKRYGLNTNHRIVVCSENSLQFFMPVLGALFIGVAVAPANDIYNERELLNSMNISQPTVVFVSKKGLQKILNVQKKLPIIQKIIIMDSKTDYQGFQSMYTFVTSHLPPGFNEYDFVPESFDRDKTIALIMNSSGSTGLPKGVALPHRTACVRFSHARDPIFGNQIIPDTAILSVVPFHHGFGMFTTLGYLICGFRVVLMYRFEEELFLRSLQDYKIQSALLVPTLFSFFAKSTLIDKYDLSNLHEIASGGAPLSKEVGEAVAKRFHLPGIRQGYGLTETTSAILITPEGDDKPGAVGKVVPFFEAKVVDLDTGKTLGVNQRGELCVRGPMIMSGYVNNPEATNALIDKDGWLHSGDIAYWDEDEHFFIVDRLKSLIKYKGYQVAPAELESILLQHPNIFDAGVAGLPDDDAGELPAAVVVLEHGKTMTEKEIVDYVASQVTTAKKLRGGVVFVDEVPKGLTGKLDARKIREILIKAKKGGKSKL
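Purified P. pyralis luciferase, 10 nM final, with Km-level 10 uM D-luciferin and 10 uM ATP in 50 mM Tris acetate pH 7.5, 10 mM Mg acetate, 0.01% Tween-20, 0.05% BSA; 6-point qHTS titration about 60 µM downward; luminescence read.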
p53 reactivator = mutant p53 re-activation in reporter cells | H1299 p53-A138V BP100-luciferase reporter, luminescence, 24 h | Potency, µM (top dose mostly 92.2 µM), for the others: top-dose activity change, positive = activation, most hits filed as activators | 320,000 tested, 0.063% active | AID 504706; also: % of control where 0% means no effect; nearly all actives have a fitted effect of over 45% in size
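p53-null H1299 cells stably carrying temperature-sensitive p53-A138V and a BP100-luciferase reporter were pinned with compounds (4-point, 1:5 series) and held 24 hrs at 37 deg C. Luminescence was read 10 min after detection reagent.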
ELG1 genotox = induces genotoxicity in HEK293T cells with luciferase-tagged ELG1 | HEK293T ELG1-luciferase reporter, luminescence, 16 h | Potency, µM (highest dose often 46 µM), for the others: at the highest dose activity change, positive = activation, actives largely listed as activators | 330,000 tested, 1.3% active | AID 504466; also: % of control where 0% means no effect; nearly all actives have a fitted effect of over 60% in size
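DMSO vehicle served as control against compound-treated ELG1-luciferase HEK293T cells; exposure lasted 16 hr at 37 °C and 5% CO2, followed by ONE-Glo luminescence detection after 30 min.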
NPC1 prom act = activates the NPC1 promoter; Potency, µM (titrated, usually from 9.22 µM), for the others: top-dose activation, actives largely listed as activators; Huh7 NPC1 promoter luciferase reporter, 24 h; AID 485313; 320,000 tested, 2.4% active; also: % of control where 0% means no effect; nearly all actives have a fitted effect of over 60% in size
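Huh7 reporter cells (NPC1 promoter driving luciferase) are dosed with compound for 24 h at 37 °C, 5% CO2; luciferase detection reagent is then added and luminescence measured after 10 min at ambient temperature.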
Active calls of the source: *; ? = inconclusive; / = not tested or not shown; ! = not active in a repeat; [ ] = dose if it differs, or a comment. Only some compounds are listed: those with a hit (about 7.3% of all), similar ones and a draw of the others. Calls follow the shape of the dose curve; as a rule, active = well fitted curve in the direction sought with a large enough effect; inconclusive = small, poorly fitted or top-dose-only effect, or another doubt; inactive = no such curve, though single readings can be large; an effect the other way counts as inactive or inconclusive. Potency is read from the fitted curve at half-maximal effect.

SMILES | SMN2 splice up | Rab9 prom act | FLuc modulator | p53 reactivator | ELG1 genotox | NPC1 prom act
C[C@@]12CC[C@H]3[C@@H](CC[C@@H]4C[C@H]5S[C@H]5C[C@]43C)[C@H]1CC[C@H]2O | -1%[20.6 µM] | / | / | / | / | /
O=C(O)[C@H]1C2c3ccccc3C(c3ccccc32)[C@@H]1C(=O)NCC1CC1 | -3%[9.22 µM] | / | / | / | / | /
Cc1ccc2nc(N3CCC(C(=O)N4CCC5(CC4)OCCO5)CC3)sc2c1 | / | ? | 12µM* | ? | 0% | ?
O=C1NC(=S)N(Cc2ccco2)C(=O)/C1=C\c1cccs1 | -18% | -8% | 17µM* | -4% | 0% | -4%
CCOc1ccc(NC(=O)C(=S)NC2CCCCC2)cc1 | ? | ? | 13µM* | 2% | ? | ?
O=C(Cc1ccccc1)N1CCN(Cc2ccc(F)cc2)CC1 | / | 2% | 1% | 3% | -5% | -2%
CN(C)C(=O)Cl | -2% | / | / | / | / | /
Cc1ccc(N=Cc2c(O)n(C)c(=O)n(C)c2=O)cc1 | / | 24% | 12µM* | ? | 2% | 19%
O=C(c1ccc(F)cc1)C(Cc1ccccc1)N1CCCCC1 (centres undefined) | 29% | ? | 19µM* | 26% | 16% | 16%
CN(C)C(=O)Oc1ccc([N+](=O)[O-])cc1 | -1% | -11% | -2% | 7% | 4% | -1%
Cc1cc(C(=O)Nc2ccc3c(c2)OCCO3)nn1C(C)(C)C | / | 3.5µM* | 7.6µM* | 11% | ? | 4.5µM*
COc1ccc(C(=O)N2CCC3(CC2)OCCO3)cc1 | / | -5% | -1% | -11% | 0% | -3%
Cc1cc(NC(=O)CCC(=O)N2CCC3(CC2)OCCO3)no1 | 2% | 12% | -3% | 2% | 1% | -1%
CCN(CC)c1ccc(/C=C2\C(=O)NC(=S)N(C)C2=O)o1 | / | 1.3µM* | 9.5µM* | 17% | 21µM* | 1.4µM*
N#Cc1cc2c(nc1SCC(=O)Nc1cc(Cl)ccc1Cl)C1CCN2CC1 | -12% | ? | -1% | 45µM* | ? | 16%
CC1(C)C(O)CC(O)[C@]2(C)C1CC(=O)[C@]1(C)C2CC[C@@]2(C)C(c3ccoc3)OC(=O)C3OC321 (some centres undefined) | -2% | / | / | / | / | /
COC(=O)c1ccc(-c2nc(-c3ccc(Br)o3)no2)cc1 | 12% | 4µM* | 1.7µM* | ? | ? | 3.2µM*
Cc1oc(/N=C/c2ccc3c(c2)OCO3)c(C#N)c1C | 0% | 13% | 1.7µM* | 4% | ? | -3%
O=c1[nH]c(=S)[nH]c(O)c1N=Nc1ccc(SC(F)F)cc1 | / | 3.2µM* | 1.2µM* | ? | 6.5µM* | 3.2µM*
CC(=O)N1CCN(c2ccc(OCC3CO[C@@](Cn4ccnc4)(c4ccc(Cl)cc4Cl)O3)cc2)CC1 (some centres undefined) | -69% | / | / | / | / | /
CCN(CC)C(=O)Oc1ccc2cc(Br)ccc2c1 | 2% | 22% | 21µM* | 21% | ? | 8%
C=CCN1CC[C@]23c4c5ccc(O)c4O[C@@H]2/C(=N/N=C2\CC[C@@]4(O)C6Cc7ccc(O)c8c7[C@@]4(CCN6CC=C)[C@@H]2O8)CC[C@@]3(O)C1C5 | 29% | -40%[46.1 µM] | / | / | / | -34%[46.1 µM]
C[C@H]1CC[C@@]2(NC1)O[C@@H]1C[C@@H]3[C@@H]4CC=C5C[C@@H](O)CC[C@]5(C)[C@@H]4CC[C@]3(C)[C@H]1[C@@H]2C | -3%[9.22 µM] | / | / | / | / | /
O=Cc1cn(CCCOc2ccccc2)c2ccccc12 | -61% | ? | -19% | 5% | -9% | ?
O=C(O)CN1CCN(CC(=O)O)CC(=O)[O][Hg][O]C(=O)C1 | 5%[9.22 µM] | / | / | / | / | /
SMILES | SMN2 splice up | Rab9 prom act | FLuc modulator | p53 reactivator | ELG1 genotox | NPC1 prom act
CCOC(=O)c1cccc(NS(=O)(=O)c2ccc(NC(C)=O)cc2)c1 | -48% | -15% | 0% | -6% | -19% | 1%
O=C1/C(=C/c2ccc3c(c2)OCO3)N2CCC1CC2 | 18% | 2% | -11% | ? | 1% | 4%
Cc1cccc(OCCn2c(=O)oc3ccc(C)cc32)c1 | / | ? | 19µM* | 5% | ? | 18%
COc1cc(/C=C(/C)[N+](=O)[O-])ccc1OCc1ccccc1Cl | -103% | -52% | 13µM* | -26% | -16% | -8%
CN(C)C(=O)Oc1ccc(-c2cn3cc(Cl)ccc3n2)cc1 | 8.9µM* | 0.4µM* | 0.95µM* | ? | ? | 0.71µM*
O=C1NC(=O)C(=Cc2ccc(N3CCN(C(=O)c4ccccc4)CC3)c([N+](=O)[O-])c2)C(=O)N1 | / | 2% | 21µM* | -6% | 1% | 0%
NC(Cc1nc2ccccc2[nH]1)c1ccc(Cl)cc1 (centres undefined) | / | ? | 11µM* | ? | 13µM* | 14%
O=C(Nc1cccc(F)c1)N1CC2(CCNCC2)C1 | -3% | / | / | / | / | /
COc1ccc(-c2n[nH]c(=S)n2-c2ccc3c(c2)OCCO3)cc1OC | / | 8% | 12µM* | 14% | ? | 1%
O=C(O)Cc1cccnc1C(=O)O | -1% | / | / | / | / | /
O=c1[nH]c(O)c(N=Nc2ccc([N+](=O)[O-])cc2)c(=O)[nH]1 | -2% | 24% | ? | -10% | 4% | 4%
CN1C(=O)C(=Cc2ccc(N3CCCCCC3)cc2)C(=O)N(C)C1=O | / | 0% | 19µM* | 3% | 0% | -3%
CSCC[C@H](NC(=O)[C@H](Cc1ccccc1)NC(=O)CNC(=O)CNC(=O)[C@@H](N)Cc1ccc(O)cc1)C(=O)O | 11% | / | / | / | / | /
N#Cc1cc2c(nc1SCC(=O)Nc1ccc(Cl)cc1)C1CCN2CC1 | -20% | 25% | ? | ? | -4% | ?
Cc1c(OCC(F)(F)F)ccnc1CS(=O)c1nc2ccccc2[nH]1 (centres undefined) | -10% | 4µM* | 13µM*! | 24% | 13% | 2.8µM*
Cc1ccc(C(=O)COC(=O)c2cccc(NC(=O)c3ccc(Br)cc3)c2)cc1 | ? | / | 1.2µM* | / | / | /
O=C(COC(=O)c1cccc(NC(=O)c2ccc(Br)cc2)c1)c1ccc(Br)cc1 | 14% | / | 4.3µM* | / | / | /
O=C(O)c1cccc(N=Nc2c(O)[nH]c(=O)[nH]c2=O)c1 | / | 27% | 15µM* | 5% | -2% | -4%
C=CCOC(C)=O | -9% | / | / | / | / | /
CN1C(=O)C(=Cc2ccc(N3CCOCC3)c([N+](=O)[O-])c2)C(=O)N(C)C1=O | -6% | -6% | ? | -4% | 6% | -2%
CC(C)c1ccc(C(O)(C(=O)O)c2ccc(C(C)C)cc2)cc1 | -10%[9.22 µM] | / | / | / | / | /
C=CCn1c(O)c(C(C)=Nc2cc(OC)ccc2OC)c(=O)[nH]c1=O | 10% | 15% | 0% | 17% | 23µM* | -3%
COc1ccccc1OCCCn1cc(C=O)c2ccccc21 | / | 0.5µM* | ? | -3% | -1% | ?
